Screening results as filed in PubChem BioAssay.
DT40 TDP1 no CPT = qHTS for Inhibitors of human tyrosyl-DNA phosphodiesterase 1 (TDP1): qHTS in cells in absence of CPT | DT40 Tdp1-/- hTDP1 cells, no CPT, ATP luminescence, 48 h | Potency, µM (doses to about 46.2 µM), actives largely listed as inhibitors | actives 15% (n = 420,000) | AID 686978, 2013; also: nearly all actives have a fitted effect of over 55% in size
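Seeded 400 DT40-hTDP1 cells/well (vehicle DMSO, no 20 nM CPT); pinned compounds; ≥48 hr at 37 °C; CellTiter-Glo luminescence as viability measure.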
IL1B secr inh = blocks inflammasome-driven IL-1 beta release; THP-1 LPS/ATP IL-1B secretion, AlphaLISA, 16 h; active compounds read low; activity change, % at 57.5 µM; actives 4.7% (n = 360,000); in the data active = activity change below about -50%; inconclusive = mostly about -30% to -49%
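THP-1 cells pretreated 1 hr with compounds (up to 57.5 uM final), then stimulated with LPS (250 ng/mL final) plus ATP (1.25 mM final); secreted IL-1B measured by AlphaLISA after 16 hr, decreased signal indicating inhibition.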
12-LOX inh = inhibitors of human 12S-lipoxygenase ALOX12; purified 12hLO, xylenol orange hydroperoxide absorbance; AID 1671190; Potency, µM (titrated, usually from 108 µM), actives largely listed as inhibitors; P18054; actives 1.1% (n = 580,000)
Target sequence (P18054 whole entry, looked up): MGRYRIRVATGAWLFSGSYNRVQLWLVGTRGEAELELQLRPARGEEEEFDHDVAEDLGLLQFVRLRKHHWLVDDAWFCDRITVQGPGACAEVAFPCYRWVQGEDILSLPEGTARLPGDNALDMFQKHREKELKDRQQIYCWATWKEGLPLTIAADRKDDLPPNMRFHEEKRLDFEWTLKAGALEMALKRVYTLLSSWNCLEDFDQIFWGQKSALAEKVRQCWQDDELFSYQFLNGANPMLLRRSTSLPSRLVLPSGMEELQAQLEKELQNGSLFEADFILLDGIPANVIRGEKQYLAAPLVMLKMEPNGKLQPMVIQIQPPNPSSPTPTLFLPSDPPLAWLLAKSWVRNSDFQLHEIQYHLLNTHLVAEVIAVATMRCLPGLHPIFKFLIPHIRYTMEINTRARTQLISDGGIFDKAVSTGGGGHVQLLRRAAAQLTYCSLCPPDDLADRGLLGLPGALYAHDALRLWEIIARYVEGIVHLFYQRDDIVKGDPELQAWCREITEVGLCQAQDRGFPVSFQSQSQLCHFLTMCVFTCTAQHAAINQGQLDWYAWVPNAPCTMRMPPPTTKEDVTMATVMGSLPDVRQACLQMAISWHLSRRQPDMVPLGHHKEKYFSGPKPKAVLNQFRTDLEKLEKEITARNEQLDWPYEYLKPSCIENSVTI
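Purified human 12hLO (150 nM final) in 25 mM Hepes, 0.01% Triton X-100, pH 7.0 was preincubated 15 min at room temperature with compound. Then 40 uM arachidonic acid was added, 30 min. Hydroperoxide was read by Fe-XO absorbance ratio 573/405 nm.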
HT1080-NT tox = kills 2HG-producing HT-1080-NT fibrosarcoma cells; HT-1080-NT fibrosarcoma viability, CellTiter-Glo ATP luminescence, 48 h; Potency, µM (highest dose often 46.1 µM), actives largely listed as cytotoxic; actives 1.6% (n = 360,000); AID 686970;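 also: NT is the 2HG producing partner of a matched IDH1 knockdown line; nearly all actives have a fitted effect of over 55% in size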
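Luminescent CellTiter-Glo readout after 48 hours of compound exposure at 37 degrees C defined viability of HT-1080-NT cells. Activity was normalized to DMSO wells and cell-free media wells; concentration-response curves were fitted and assigned curve classes.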
HT1080 IDH1KD tx = HT-1080 IDH1 knockdown cell toxicity (counter line). HT-1080 IDH1 knockdown viability, ATP luminescence, 48 h. Potency, µM (titrated, usually from 46.1 µM), hits mostly cytotoxic. actives 2% (n = 360,000). AID 686971
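In this qHTS, HT-1080 cells depleted of IDH1 are exposed for 48 h at 37 °C to compound titrations. Toxicity is scored from CellTiter-Glo luminescence, with DMSO as full viability and medium alone as none.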
TDP1 cell CPT = DT40-hTDP1 cell growth loss with CPT; chicken DT40 Tdp1-/-;hTDP1 cells + 20 nM CPT, ATP luminescence, 48 h; Potency, µM (titrated, usually from 46.2 µM), actives largely listed as inhibitors; actives 12% (n = 420,000); AID 686979; also: nearly all actives have a fitted effect of over 55% in size
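Cell growth measured by CellTiter-Glo luminescence after a minimum 48 h, 37 C compound exposure with 20 nM CPT in Tdp1-knockout DT40 cells stably expressing hTDP1, seeded 400/well; qHTS titration format.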
Hits are given with their value; - = inactive; ? = inconclusive; . = no result shown; [ ] = another dose, or the depositor's remark. This excerpt belongs to a sample that is enriched for hits. Unless noted, calls follow the shape of the dose curve; as a rule, active = well fitted curve in the direction sought with a large enough effect; inconclusive = small, poorly fitted or top-dose-only effect, or another doubt; inactive = no such curve, though single readings can be large; an effect the other way counts as inactive or inconclusive.

SMILES | DT40 TDP1 no CPT | IL1B secr inh | 12-LOX inh | HT1080-NT tox | HT1080 IDH1KD tx | TDP1 cell CPT
O=C(Nc1ccccc1SC1CCCC1)c1ccc(F)cc1 | . | . | - | . | . | .
S=C(NCCCc1cnc[nH]1)NCCCN(Cc1ccc(Cl)cc1)c1ccc(-c2ccccc2)cn1 | - | . | . | . | . | ?
Cc1nn(-c2ccccc2)c2sc(C(=O)O)cc12 | - | - | - | - | - | -
COc1ccc(NC(=O)C2CCCN(c3c4c(nc5ncnn35)CCC4)C2)cc1OC (stereo unspecified) | ? | - | - | - | - | ?
CC(C)c1noc(-c2ccn3c(CNC(=O)c4cccc(N(C)C)c4)nnc3c2)n1 | . | . | - | . | . | .
CCOc1ccccc1NC(=O)CSc1nc2ccccc2c(=O)n1CC1CCCO1 (stereo unspecified) | ? | - | - | - | - | ?
CCS(=O)(=O)N1CCc2cc(C(=O)NCc3ccccc3Cl)ccc21 | ? | . | - | . | . | ?
CN(C1CCCCC1)S(=O)(=O)c1ccc(S(=O)(=O)N2CCCC2)cc1 | ? | - | - | - | -[9.24 µM] | ?
COC(=O)c1ccccc1NC(=O)CNc1cc(OC)c(OC)cc1C | 18µM | - | - | - | - | ?
COC(=O)CNC(c1ccccc1)c1cc(Br)ccc1NS(=O)(=O)c1ccccc1 (stereo unspecified) | - | - | - | - | - | -
CCOC(=O)N1CCN(c2ncnc3nc[nH]c23)CC1 | ? | - | - | - | - | -
CCOC(=O)C1=C(CC)Nc2ccccc2N=C1NC(=O)c1ccc(S(=O)(=O)N2CCOCC2)cc1 | ? | - | - | - | - | ?
C=CCNCCCCOc1cccc(Br)c1 | - | -64.7 | - | - | - | -
COc1cc(C(O)c2nc3ccccc3s2)cc(OC)c1OC (stereo unspecified) | 9.2µM | - | - | - | - | 4.1µM
CC(C)C1C(=O)Nc2ccc(S(=O)(=O)NCc3ccc(Cl)cc3)cc21 (stereo unspecified) | 16µM | . | ? | . | . | 23µM
COc1ccc2c(C(=O)CCl)c[nH]c2c1 | 3.26µM | - | - | ? | ? | 2.59µM
CN(Cc1ccccc1)C(=O)c1cccc(NC(=O)Cc2cccc(NC(=O)C3CCN(C(=O)C4CC4)CC3)c2)c1 | ? | - | - | - | - | ?
CSc1nnc2c(n1)OC(c1ccc3c(c1)OCO3)N(C(C)=O)c1ccccc1-2 (stereo unspecified) | . | . | - | . | . | .
O=C(c1ccc2c(=O)n3c(nc2c1)CCCCC3)N1CCN(c2cccc(Cl)c2)CC1 | 23µM | - | - | - | - | 18µM
CCOc1ccccc1NC(=O)NCc1nc(-c2ccccc2)oc1C | . | . | - | . | . | .
COc1ccc(C2c3ccc(O)cc3Oc3ncn4nc(COc5ccc(C)cc5)nc4c32)cc1OC (stereo unspecified) | . | . | - | . | . | .
Cc1ccc(C)c(CC(=O)N2CCCCC2c2cc(C(=O)Nc3ccc(F)c(Cl)c3)no2)c1 (stereo unspecified) | 23.1µM | - | - | ? | - | 20.6µM
N/C(=N\OC(=O)c1cccs1)c1ccccc1 | ? | - | - | - | - | ?
CC[C@H](CO)Nc1nc(Nc2cccc(Cl)c2)c2ncn(C(C)C)c2n1 | 9.2µM | -99.4 | - | ? | ? | 9.2µM
C/C(=N\O)C(=O)NCc1ccccn1 | - | - | - | - | - | -
SMILES | DT40 TDP1 no CPT | IL1B secr inh | 12-LOX inh | HT1080-NT tox | HT1080 IDH1KD tx | TDP1 cell CPT
CNc1ccc(C=C2C=CC=C2)cc1 | ? | . | . | . | . | 11.2µM
Cc1ccc(N(Cc2ccccc2)C(=O)c2cc(S(=O)(=O)N3CCOCC3)ccc2C)cc1 | 13µM | - | - | - | - | 21µM
COC(=O)CC(NC1CCN(c2nc(C)c3cc4c(cc3n2)CCC4)CC1)C(=O)OC (stereo unspecified) | - | . | - | . | . | -[9.04 µM]
Cc1cc(NC(=O)c2c(F)cccc2Cl)n(-c2nc3ccccc3[nH]2)n1 | 23µM | - | - | ? | ? | ?
COc1ccc(-c2noc([C@@H]3CCCN3C(=O)Cc3ccc(C)cc3)n2)cc1OC | . | . | - | . | . | .
O=C(c1cnc(Cl)c(Cl)c1)N1CCN(S(=O)(=O)c2ccc3ccccc3c2)CC1 | 16µM | -102 | ? | - | - | ?
Cc1ccc(C=Nc2c(Br)cc(C)cc2Br)cc1 | . | . | - | . | . | .
CC1CCCN(C(=O)c2ccc3c(=O)n(Cc4ccc5c(c4)OCO5)c(=S)[nH]c3c2)C1 (stereo unspecified) | 23µM | ? | - | ? | - | 16µM
Cc1nc2ccccc2c2c1CC(C(C)(Cl)Br)O2 (stereo unspecified) | 3.66µM | - | - | ? | ? | 6.51µM
Cc1nc2sc(-c3ccccc3)cc2c(=O)n1-n1cccc1 | ? | -62.5 | - | - | - | ?
CCCCN(C)C(=O)c1cn(-c2cccc(OC)c2)c(=O)c2ccccc12 | - | - | - | - | - | -
COc1cccc(-c2c(C(=O)N/N=C/c3sccc3C)nnn2-c2nonc2N)c1 | - | -54 | - | - | - | -
CCCC(=O)Nc1cccc(NC(=O)c2cccc3c(Br)cccc23)c1 | . | . | - | . | . | .
CCOc1ccc(C(=O)Nc2cc(-c3nc4ccccc4[nH]3)ccc2Cl)cc1[N+](=O)[O-] | 23µM | - | - | ? | 18µM | ?
Cn1c(=O)c2cc(NC(=S)NC3CCCCC3)ccc2n1Cc1cccc(C(F)(F)F)c1 | ? | - | ? | - | - | ?
O=C(NC(c1ccc(-c2ccccc2)cc1)c1cnccn1)C1CCN(Cc2cccs2)CC1 (stereo unspecified) | ? | - | - | ? | ? | ?
COC(=O)C1=CO[C@@H](O)[C@@H]2C(CO)=CC[C@@H]12 | . | . | - | . | . | .
Cc1cccc(NS(=O)(=O)c2ccc(Cl)c(C(=O)Nc3ccccc3C)c2)c1 | 14.6µM | . | - | . | . | ?
COc1cccc(OC)c1C(=O)Nc1cccc(-c2cn3ccsc3n2)c1 | ? | . | - | . | . | -
O=C(CCc1nc(-c2ccsc2)no1)Nc1ccccc1N1CCOCC1 | . | . | - | . | . | .
COc1cc(CCN2C(=O)c3cccc4cccc(c34)C2=O)c(S(=O)(=O)N2CCC(C)CC2)cc1OC | 2.59µM | - | ? | - | - | 25.9µM
O=C(CCC1CCN(S(=O)(=O)c2ccccc2)CC1)N1CCCCC1 | . | . | - | . | . | .
C/C(=N\NC(=O)c1ccccc1[N+](=O)[O-])c1c(O)cc(C)oc1=O | ? | - | - | - | - | ?
Cc1c(C(=O)OCC(C)C)[nH]c2c1C(=O)CC(c1cccs1)C2 (stereo unspecified) | 3.66µM | - | - | 1.64µM | 1.3µM | 2.91µM
O=C(c1ccccc1)c1ccc(OCC(O)CNC2CCCc3ccccc32)cc1 (stereo unspecified) | ? | - | - | - | - | 16µM
